Source: PMC4336329 (PLoS ONE, 2015)
Among all 310,000 compounds or so, about 14,000 (4.5%) showed an effect of 50% or more. The effect is printed as a negative number. Many of the other results were omitted from the sample, so strong results are more common in it than they were.

Target: human ether-à-go-go-related gene (hERG) potassium channel (human, UniProt Q12809)
Test: primary screen, population patch clamp on CHO cells stably expressing hERG; higher = less effect of the substance
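Also: peak tail current of the secondary pulse compared with the same well before compound.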

human ether-à-go-go-related gene (hERG) potassium channel, sequence (Q12809 whole entry, looked up): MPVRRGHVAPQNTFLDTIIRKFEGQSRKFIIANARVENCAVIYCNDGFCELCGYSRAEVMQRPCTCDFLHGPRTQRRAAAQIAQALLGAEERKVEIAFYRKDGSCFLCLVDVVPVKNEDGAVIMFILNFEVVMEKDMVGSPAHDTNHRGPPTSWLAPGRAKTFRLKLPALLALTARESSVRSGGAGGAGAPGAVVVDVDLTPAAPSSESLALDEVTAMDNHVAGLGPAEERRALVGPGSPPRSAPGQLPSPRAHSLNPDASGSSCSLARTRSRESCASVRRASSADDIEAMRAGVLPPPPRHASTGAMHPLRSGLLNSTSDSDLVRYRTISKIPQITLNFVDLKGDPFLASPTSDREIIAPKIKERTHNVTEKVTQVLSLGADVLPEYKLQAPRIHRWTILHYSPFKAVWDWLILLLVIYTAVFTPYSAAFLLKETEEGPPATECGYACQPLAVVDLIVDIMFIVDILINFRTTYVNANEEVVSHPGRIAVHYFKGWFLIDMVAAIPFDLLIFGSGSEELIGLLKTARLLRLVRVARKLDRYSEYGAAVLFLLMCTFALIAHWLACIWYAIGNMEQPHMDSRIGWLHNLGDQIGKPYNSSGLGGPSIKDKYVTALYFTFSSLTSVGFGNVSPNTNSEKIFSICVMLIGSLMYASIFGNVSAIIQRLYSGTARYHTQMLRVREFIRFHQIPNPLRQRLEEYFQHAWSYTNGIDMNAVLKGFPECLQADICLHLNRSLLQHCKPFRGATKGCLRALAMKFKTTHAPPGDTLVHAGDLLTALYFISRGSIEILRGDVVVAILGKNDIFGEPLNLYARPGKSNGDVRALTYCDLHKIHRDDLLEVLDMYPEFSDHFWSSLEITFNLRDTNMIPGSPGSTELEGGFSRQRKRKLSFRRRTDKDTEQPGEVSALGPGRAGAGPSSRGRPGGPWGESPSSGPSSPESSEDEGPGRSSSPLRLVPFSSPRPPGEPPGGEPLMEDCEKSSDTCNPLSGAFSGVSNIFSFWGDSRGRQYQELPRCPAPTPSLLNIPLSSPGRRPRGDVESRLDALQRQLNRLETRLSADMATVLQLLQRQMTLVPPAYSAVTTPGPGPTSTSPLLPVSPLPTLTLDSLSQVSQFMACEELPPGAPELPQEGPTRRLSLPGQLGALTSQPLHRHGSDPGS

| SMILES | hERG current change (%, negative = inhibition) at 10uM [%] |
| --- | --- |
| CCOc1cc(NCCN2CCOCC2)c([N+](=O)[O-])cc1OCC | -7.79 |
| CCN(CC)C(=O)OCc1c(-c2ccccc2)ncc2ccccc12 | -25.5 |
| O=C(c1cccc(-n2cnnn2)c1)N1CCOCC1 | -8.49 |
| O=C(COC(=O)c1cc([N+](=O)[O-])ccc1N1CCOCC1)NC1CCCCC1 | -30.7 |
| Cc1ccc(C)c(N2CCN(c3ccncc3N)CC2)c1 | -47.8 |
| COc1cccc(CNC(=O)CCNS(=O)(=O)c2ccc(Br)s2)c1 | -10.2 |
| O=S(=O)(c1cccc(Br)c1)N1CCN(c2ccnc3cc(Cl)ccc23)CC1 | 8.43 |
| COc1ccccc1NC(=O)N(Cc1ccco1)Cc1cc2cc(C)cc(C)c2[nH]c1=O | -2.39 |
| CC1(C)Cc2cccc(OCC(=O)N3CCN(S(=O)(=O)c4ccccc4F)CC3)c2O1 | -14.6 |
| O=C(CSc1nnc(CNC(=O)c2ccco2)o1)Nc1cccc(C(F)(F)F)c1 | -48.3 |
| O=C(Nc1ccccc1F)Nc1ccc([N+](=O)[O-])cc1Cl | 18.4 |
| Cn1c(NN)nc2sc3c(c2c1=O)CC(C)(C)OC3 | 9.89 |
| O=C(CCC(=O)N1CCOc2ccc(Cl)cc21)NCCCN1CCN(Cc2ccccc2)CC1 | -73.2 |
| CC(C)(CN1CCN(Cc2ccccc2)CC1)NS(=O)(=O)c1ccc(Cl)cc1 | -74.7 |
| Cc1nn(C)c(C)c1S(=O)(=O)N(CC(=O)Nc1ccc2c(c1)OCO2)c1ccc(C(C)C)cc1 | 7.38 |
| COCCn1c(SCC(=O)NC2CCCCC2)nc2c(c1=O)SCC2 | -11.2 |
| COc1cc2ccccc2cc1C(=O)N1CCCC1 | 7.7 |
| COc1cc(NS(=O)(=O)c2ccc(NC(=S)NC(=O)c3sc4ccccc4c3Cl)cc2)ncn1 | 16.3 |
| CCOc1ccc(C(=O)C[n+]2cccc3cc(C)ccc32)cc1.[Br-] | -47.9 |
| Cc1cccc(C(=O)NC(C)c2ccc(-n3ccnc3)cc2)c1C (stereo not drawn) | -42.2 |

| SMILES | hERG current change (%, negative = inhibition) at 10uM [%] |
| --- | --- |
| COc1ccc(C(=O)N2CCN(Cc3ccccn3)CC2)cc1.O=C(O)C(=O)O | -5.82 |
| CC(C)(C)N1CC(OC(N)=O)C1 | 21 |
| Cc1ccc(C)c(SCC(=O)Nc2oc(C)c3c(C)n[nH]c(=O)c23)c1 | -52.4 |
| Clc1ccc(CNc2nc(N3CCOCC3)nc(N3CCOCC3)n2)cc1 | -20 |
| CCN1CCN(Cc2cc(=O)oc3ccc(C)cc23)CC1 | -3.04 |
| O=C(COC(=O)c1cc([N+](=O)[O-])ccc1N1CCOCC1)c1ccccc1 | -20.1 |
| Fc1ccc(N2CCN(Cc3ccc4c(c3)OCO4)CC2)cc1 | -51.3 |
| O=C(NC1CCN(Cc2ccccc2)CC1)C1COc2ccccc2O1 (stereo not drawn) | -57.5 |
| O=C(NCCCc1ccncc1)C1CCC(=O)N(CCc2cccc(F)c2)C1 (stereo not drawn) | -51.8 |
| CN(C)c1c(F)cc(-c2nn[nH]n2)cc1F | 12.9 |
| O=c1cc(CN2CCc3ccccc32)c2ccc(O)cc2o1 | -0.218 |
| CCN(CC)S(=O)(=O)c1ccc(O)c(NC(=O)c2cc(-c3cc(OC)c(OC)c(OC)c3)nc3ccccc23)c1 | -59.2 |
| Cc1ccc(NC(=O)COC(=O)c2cccc(OC(F)F)c2)cc1S(=O)(=O)N1CCCCC1 | -21.1 |
| O=c1c2ccccc2c(C=NCCCN2CCOCC2)c(O)n1Cc1ccccc1 | -47.7 |
| CCOc1ncnc2c1sc1nc(C)cc(C)c12 | 16 |
| CSc1nc(NCc2ccccc2)c2c3c(sc2n1)CN(C)CC3 | -78 |
| CCCCCCCNC(=O)C1(CC2CC(c3ccc(Cl)cc3)=NO2)CCN(C(=O)C2CCCC2)CC1 (stereo not drawn) | -55.8 |
| CCCCN(CC)C(=O)c1n[nH]c(=O)c2ccccc12 | 2.92 |
| c1ccc2c(CN3CCCCCCC3)c[nH]c2c1 | -22.4 |
| O=C(NCC(c1ccco1)N1CCc2ccccc21)c1ccccc1Cl (stereo not drawn) | -60.2 |

| SMILES | hERG current change (%, negative = inhibition) at 10uM [%] |
| --- | --- |
| COc1ccccc1NC(=O)N1CCC(C(=O)c2ccc(F)cc2)CC1 | 0.487 |
| C=CCn1c(SCc2cccnc2)nnc1-c1ccncc1 | -1.49 |
| CCc1ccc(NC(=O)CN(c2cc(C)cc(C)c2)S(=O)(=O)c2c(C)[nH]c(=O)[nH]c2=O)cc1 | -33.7 |
| CC(C)[C@@H]1NC(=O)c2cc([N+](=O)[O-])cc(I)c2OCC[C@@H](C(N)=O)NC(=O)[C@H](CCC(=O)O)NC1=O | 2.02 |
| O=C(CN1C(=O)NC2(CCCCCC2)C1=O)NCCc1ccc(F)cc1 | -13 |
| COc1ccc(/C=C/C=C2\NC(=S)NC2=O)cc1 | 22.1 |
| CCOCCCn1c(SCC(=O)N(C)C2CCS(=O)(=O)C2)nc2ccccc2c1=O (stereo not drawn) | -37.5 |
| Cc1cc(CN(C)C(=O)c2ccc(OC3CCN(CCc4ccccc4)CC3)cc2)on1 | -74.1 |
| CCOP(=O)(OCC)c1nc(-c2ccc(Br)cc2)oc1N1CCCCC1 | -65.3 |
| CCN(CC(=O)Nc1c(F)cccc1F)C(=O)c1cc(C)nc2ccccc12 | 9.3 |
| Cc1cccn2cc(CNc3ccccc3)nc12 | -4.15 |
| CC(C)N(CCNCC(O)COc1ccc(C(C)(C)c2ccccc2)cc1)C(C)C.O=C(O)C(=O)O (stereo not drawn) | -79 |
| O=C(COc1ccccc1Cl)NCCCNC(=O)c1cnccn1 | 5.28 |
| CCCCOc1ccc(C(=O)N2CCC(C)CC2)cc1 | -9.48 |
| CC(=O)N1CCC(=NNC(=O)CSc2cc(C)c(Br)cc2C)CC1 | 6.38 |
| Cc1ccc(S(=O)(=O)N2CCCC(C(=O)NC3CCCC3)C2)cc1Cl (stereo not drawn) | 17.8 |
| CCOC(=O)c1c(NC(=O)Cn2nc(C(F)(F)F)cc2C)sc2c1CCC2 | -4.65 |
| O=C(Nc1ccc([N+](=O)[O-])cn1)c1cc(-c2cccc(Br)c2)nc2ccccc12 | 17.6 |
| CC(C)CN(CCCNC(=O)CN1C(=O)COc2ccc(S(=O)(=O)N3CCOCC3)cc21)CC(C)C | 6.18 |
| O=C(Nc1ccc(C(=O)N2CCCC2)cc1)c1ccccc1Br | 19.8 |
